Consider 30 molecules from PubChem BioAssay (NCATS).

Molecules are shown by their SMILES. Results filed as inconclusive are left out. A number with no mark means an inactive call. Active and inactive are the calls of the source. Calls follow the shape of the dose curve; as a rule, active = well fitted inhibition curve with a large enough effect; inconclusive = small, poorly fitted or top-dose-only effect; inactive = flat fitted curve, though single readings scatter.
Also: nearly all actives have a fitted effect of over 60% in size.

In one assay the test system is NIH3T3. The assay is described as follows: Cytotoxic Profiling of Annotated Libraries Using Quantitative High-Throughput Screening (AID 1296008). As to max response: % is scaled to controls: 0 for no effect and ±100 for the full control effect. To be noted: Five cell lines viability, CellTiter-Glo ATP luminescence, 48-72 h; max response: hits give low values. The procedure, abridged:
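Cytotoxicity was measured as CellTiter-Glo ATP luminescence, read after 10 min at room temperature. Compound treatment of the cells lasted 48 or 72 hr at 37 degrees Celsius in a qHTS format.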
Background: ATP-based viability assays read luminescence as a measure of living cells.
In the case of `COc1ccc(-c2cc(=O)c3c(O)cc(O[C@@H]4O[C@H](CO[C@@H]5O[C@@H](C)[C@H](O)[C@@H](O)[C@@H]5O)[C@@H](O)[C@H](O)[C@@H]4O)cc3o2)cc1O`, the molecule was classed as inactive.
For the molecule `COC(=O)N1CCN(Cc2cccc(NC(=O)Nc3ccc(C)nc3)c2F)CC1`, the max response is -1.49% and the molecule was classed as inactive.
`Cc1cnc(-c2cc(N3CCN(C(=O)CCS(C)(=O)=O)CC3)ncc2Cl)c(C)c1`: the outcome was inactive.
As to `NC(=O)c1ccc(N(C(N)=O)c2c(F)cccc2F)nc1-c1ccc(F)cc1F`, the max response is 4.54% and the result was inactive.

Another assay relates to HACAT. Nature of the assay: qHTS assay to identify novel small-molecules to repurpose for Merkel cell carcinoma treatment (AID 1296009). To be noted: MCC and control cell lines, CellTiter-Glo viability, 72 h; at 44.8 µM (top of the series) unless noted. The procedure, abridged:
(§1)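 72 hr, 37 degree celsius; NPC 8-pt / MIPE 11-pt dose response; compound pinned in DMSO; CellTiter-Glo, 10 min RT, luminescence; normalized to no-cell and DMSO controls.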
For orientation: In qHTS, concentration-response curves come from the screen itself.
Take `COc1nccc(-c2c(-c3ccc(F)cc3)ncn2C2CCC(O)CC2)n1` (centres undefined): the molecule was called inactive.
With `CNc1nc(Nc2ccc(C(=O)N3CCOCC3)cc2OC)ncc1Cl`, the molecule was classed as inactive.
Same read-out and setting: with `NS(=O)(=O)c1cc(Cl)c(Cl)c(S(N)(=O)=O)c1` the entry was “inactive”.
As for `CC1CCN(c2cc(N3CCN(C)CC3)ccc2NC(=O)c2cc(C#N)c[nH]2)CC1`, the molecule was classed as inactive.
Take `COc1ccnc(CS(=O)c2nc3ccc(OC(F)F)cc3[nH]2)c1OC` (centres undefined): the call was inactive.
With `c1cc(OCCN2CCCCC2)cc(-c2n[nH]c3ccc(-c4ncn[nH]4)cc23)c1`, the molecule was called inactive.
With `CCOC(=O)[C@H](CCc1ccccc1)N[C@@H](C)C(=O)N1CCCC1C(=O)O` (some centres undefined), the outcome was inactive.
Still for that read-out and setting: with `Cc1ccccc1-n1c(Cn2nc(-c3cccc(O)c3)c3c(N)ncnc32)nc2cccc(C)c2c1=O` the entry was “inactive”.
Same read-out and setting: the entry for `CC(C)(OCc1nn(Cc2ccccc2)c2ccccc12)C(=O)O` is “inactive”; for `Cc1ccccc1C(C(=O)NC1CCCCC1)N(C(=O)CNc1ccc(C#N)cc1)c1cccc(F)c1` (centres undefined) it is “inactive”; for `O=c1cc(-c2ccc(O)c(O)c2)oc2cc(O)cc(O)c12` it is “inactive”.
As for `COc1nc(C)cnc1NS(=O)(=O)c1cccnc1-c1ccc(-c2nnco2)cc1`, the molecule was called inactive.
The same measure, in the same setting: the entry for `O=C(c1ccc(C(=O)N2CCC(N3CCCC3)CC2)c(Nc2ccccc2)c1)N1CCC(N2CCCC2)CC1` is “inactive”; for `Clc1ccc(C2(c3ccc(-c4cn[nH]c4)cc3)CCNCC2)cc1` it is “inactive”.
The same measure, in the same setting: with `CC1=C(C(=O)Nc2cc3cn[nH]c3cc2F)C(c2ccc(C(F)(F)F)cc2)CC(=O)N1` (centres undefined) the entry was “inactive”.
The same measure, in the same setting: the entry for `CC(=O)N1CCN(c2ccc(OCc3nn(C)c(C)c3-c3cccc4c(CCCOc5cc(C)c(Cl)c(C)c5)c(C(=O)O)n(Cc5cccnc5)c34)cc2)CC1` is “inactive”; for `Cn1c(=O)c(-c2c(Cl)cccc2Cl)cc2cnc(Nc3cccc(C(=O)O)c3)nc21` it is “inactive”.
For the molecule `COc1ccc(CCC(=O)Nc2nc3ccc(Cl)cc3s2)cc1OC`, the molecule was called inactive.
Still for that read-out and setting: with `O=C(O)CCNc1cc(N2CCc3ccccc3CC2)nc(-c2ccccn2)n1` the entry was “inactive”.
The same measure, in the same setting: the entry for `CN1CCC(COc2cnc(-c3cccc(Cn4nc(-c5cccc(C#N)c5)ccc4=O)c3)nc2)CC1` is “inactive”; for `C[C@H](c1ccc(F)cc1CCCC(=O)O)N(c1cc(F)ccc1F)S(=O)(=O)c1ccc(Cl)cc1` it is “inactive”; for `COc1ccc(-c2cc(=O)c3c(O)cc(O[C@@H]4O[C@H](CO[C@@H]5O[C@@H](C)[C@H](O)[C@@H](O)[C@@H]5O)[C@@H](O)[C@H](O)[C@@H]4O)cc3o2)cc1O` it is “inactive”.
On the same count and under the same terms, with `Cc1cnc(-c2cc(N3CCN(C(=O)CCS(C)(=O)=O)CC3)ncc2Cl)c(C)c1` the entry was “inactive”.

The next assay deals with HEK293T. Described as above. Conditions: MCC and control cell lines, CellTiter-Glo viability, 72 h; at 44.8 µM (top of the series) unless noted. The procedure, abridged:
as §1
On to `COc1nccc(-c2c(-c3ccc(F)cc3)ncn2C2CCC(O)CC2)n1` (centres undefined), for which the molecule was called inactive.
Same read-out and setting: with `COc1cc(Nc2nc3ccccc3nc2NS(=O)(=O)c2ccc(NC(=O)c3ccc(C)c(OC)c3)cc2)cc(OC)c1` the entry was “inactive”.
On the same count and under the same terms, with `NS(=O)(=O)c1cc(Cl)c(Cl)c(S(N)(=O)=O)c1` the entry was “inactive”.
Still for that read-out and setting: with `CN1C(=O)C(Cc2c[nH]c3ccccc23)NC1=S` (centres undefined) the entry was “inactive”.
`CNC(=O)c1c(-c2ccc(F)cc2)oc2cc(N(CCO)S(C)(=O)=O)c(C3CC3)cc12`: the call was inactive.
On to `COc1ccnc(CS(=O)c2nc3ccc(OC(F)F)cc3[nH]2)c1OC` (centres undefined), for which the call was inactive.
On the same count and under the same terms, with `CCOC(=O)[C@H](CCc1ccccc1)N[C@@H](C)C(=O)N1CCCC1C(=O)O` (some centres undefined) the entry was “inactive”; with `CC(C)(OCc1nn(Cc2ccccc2)c2ccccc12)C(=O)O`, “inactive”.
The same measure, in the same setting: with `Cc1ccccc1C(C(=O)NC1CCCCC1)N(C(=O)CNc1ccc(C#N)cc1)c1cccc(F)c1` (centres undefined) the entry was “inactive”.
On the same count and under the same terms, with `O=c1cc(-c2ccc(O)c(O)c2)oc2cc(O)cc(O)c12` the entry was “inactive”; with `COc1nc(C)cnc1NS(=O)(=O)c1cccnc1-c1ccc(-c2nnco2)cc1`, “inactive”.
Consider `CC1=C(C(=O)Nc2cc3cn[nH]c3cc2F)C(c2ccc(C(F)(F)F)cc2)CC(=O)N1` (centres undefined), for which the call was inactive.
On the same count and under the same terms, the entry for `CC(=O)N1CCN(c2ccc(OCc3nn(C)c(C)c3-c3cccc4c(CCCOc5cc(C)c(Cl)c(C)c5)c(C(=O)O)n(Cc5cccnc5)c34)cc2)CC1` is “inactive; activator”.
On the same count and under the same terms, the entry for `CCN1C[C@H](C)n2c(c(O)c3c(=O)n(Cc4ccc(F)c(Cl)c4)nc(C(=O)NC)c32)C1=O` is “inactive”.
On the same count and under the same terms, the entry for `COc1cc2ncnc(Nc3cc(Br)c(O)c(Br)c3)c2cc1OC` is “inactive”; for `O=C(O)CCNc1cc(N2CCc3ccccc3CC2)nc(-c2ccccn2)n1` it is “inactive”.
Turning to `CN1CCC(COc2cnc(-c3cccc(Cn4nc(-c5cccc(C#N)c5)ccc4=O)c3)nc2)CC1`, the molecule was classed as inactive.
Same read-out and setting: the entry for `C[C@H](c1ccc(F)cc1CCCC(=O)O)N(c1cc(F)ccc1F)S(=O)(=O)c1ccc(Cl)cc1` is “inactive”.
On the same count and under the same terms, with `COc1ccc(-c2cc(=O)c3c(O)cc(O[C@@H]4O[C@H](CO[C@@H]5O[C@@H](C)[C@H](O)[C@@H](O)[C@@H]5O)[C@@H](O)[C@H](O)[C@@H]4O)cc3o2)cc1O` the entry was “inactive”; with `Cc1cnc(-c2cc(N3CCN(C(=O)CCS(C)(=O)=O)CC3)ncc2Cl)c(C)c1`, “inactive”.
